In PubChem BioAssay AID743280 (The Scripps Research Institute Molecular Screening Center, 2014):
Hit rate of the full screen: of about 2,000 compounds, about 680 (34%) were called active. A selection follows. Unmarked numbers belong to inactive results.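 The calls were made as follows: active = mean inhibition across triplicates above the hit cutoff set in the earlier primary screen (cut at about 19% in these data); inactive = the rest.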

Molecular target: Group 3 secretory phospholipase A2 (Homo sapiens) (UniProt Q9NZ20)
Test: HGIII-sPLA2 enzyme inhibition – biochemical, QFRET, triplicate, confirmation (AID 743280);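 also: 0% = enzyme with DMSO and 100% = DMSO wells lacking enzyme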
Settings: recombinant hGIII-sPLA2, BODIPY PC-A2 QFRET fluorescence; at 12.2 µM; stronger effect = higher value

Chain of Group 3 secretory phospholipase A2 (Homo sapiens) (Q9NZ20 whole entry, looked up): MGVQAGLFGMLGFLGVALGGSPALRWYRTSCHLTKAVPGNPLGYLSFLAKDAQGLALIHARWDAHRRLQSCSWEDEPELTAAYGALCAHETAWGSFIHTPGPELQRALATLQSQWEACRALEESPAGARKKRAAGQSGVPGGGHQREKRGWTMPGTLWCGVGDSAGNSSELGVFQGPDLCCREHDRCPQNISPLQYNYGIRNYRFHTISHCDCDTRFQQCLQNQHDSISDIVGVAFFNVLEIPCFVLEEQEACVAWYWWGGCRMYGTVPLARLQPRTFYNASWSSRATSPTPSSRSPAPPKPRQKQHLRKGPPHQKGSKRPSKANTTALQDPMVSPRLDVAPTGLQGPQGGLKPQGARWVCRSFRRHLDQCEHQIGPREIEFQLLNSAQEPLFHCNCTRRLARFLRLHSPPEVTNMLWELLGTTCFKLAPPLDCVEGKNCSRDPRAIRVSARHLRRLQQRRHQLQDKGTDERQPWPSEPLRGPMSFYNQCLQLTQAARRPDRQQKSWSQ

Row | Compound | inhibition
1 | Cc1cccc(C)c1NC(=O)CN1C(=O)C(C)Oc2ccccc21 (configuration not stated) | 3.96%
2 | CC1=CC(C)(C)NC(=S)N1c1ccccc1 | 14.3%
3 | O=C(NC(=S)Nc1ncccn1)c1ccccc1Br | 10.1%
4 | C=CCNc1scc(-c2ccccc2)[n+]1CC=C | 10.9%
5 | O=C(Nc1cccc(F)c1)c1cc(-c2ccco2)nc2ccccc12 | 9.4%
6 | CCN(Cc1ccccc1)C(=O)CN1C(=S)NC(C)(C)CC1C (configuration not stated) | 8.88%
7 | Cc1nnc(Sc2nc3c(c(=O)[nH]c(=O)n3C)n2Cc2ccccc2)s1 | -3.34%
8 | COc1ccc(C(=O)NC(=S)NNC(=O)c2c(-c3ccccc3)noc2C)cc1 | 35.4% (active)
9 | CSC1=NN(c2ccccc2)CN(c2ccccc2)N1C | 25.6% (active)
10 | O=C(CSc1nc2ccccc2n1Cc1ccccc1)NNC(=S)Nc1ccccc1 | 15.2%
11 | Cn1cc(Cl)c(C(=O)NNC(=S)Nc2cccc(Cl)c2)n1 | 42.3% (active)
12 | CSc1ccc(NC(=O)/C=C/C(=O)O)cc1 | -0.31%
13 | CCOc1ccc(Br)cc1CSC(=N)N | 26% (active)
14 | N#CC1(Nc2ccc(-c3ccc(Cl)cc3)cc2)CCCC1 | 24.4% (active)
15 | C=CCn1c(C23CC4CC(CC(C4)C2)C3)n[nH]c1=S | 27.1% (active)
16 | Cc1ccc(C2CC(c3cccc(C)c3)n3nc(N)nc3N2)cc1 (configuration not stated) | 6.67%
17 | Cc1ccccc1NC(=O)C1CCN(c2ncccn2)CC1 | -1.34%
18 | CC(C(=O)Nc1ccccc1-c1ccccc1)N1CCOCC1 (configuration not stated) | 3.12%
19 | Cc1[nH]c(N)nc(=S)c1CCCNc1ccccc1 | 18.5%
20 | Nc1[nH]c(C(=O)c2ccccc2)c(-c2ccc(Br)cc2)c1C(=O)NC1CC1 | 12.2%
21 | O=C(NNC(=S)NC1CCCCC1)c1ccccc1Cl | 31.4% (active)

Row | Compound | inhibition
22 | Cc1ccc(NC(=S)NNC(=O)CSc2nnc(SCc3ccccc3Cl)s2)cc1 | 3%
23 | Cc1ccc2sc(NNC(=O)c3ccc4c(c3)OCCO4)nc2c1C | 38.7% (active)
24 | CC(=O)NC(c1cccs1)c1cc(Br)c2cccnc2c1O (configuration not stated) | 19.7% (active)
25 | CC[C@]1(O)C[C@@H]2CN(CCc3c([nH]c4ccccc34)[C@@](C(=O)OC)(c3cc4c(cc3OC)N(C)[C@H]3[C@@](O)(C(=O)OC)[C@H](OC(C)=O)[C@]5(CC)C=CCN6CC[C@]43[C@@H]65)C2)C1 | 10.2%
26 | CC(C)c1cc(C(=O)N/N=C/c2ccoc2)c(O)c(C(C)C)c1 | 9.71%
27 | COc1ccc(Cl)cc1C(=O)NNC(=S)NC1CCCC1 | 38.5% (active)
28 | C/C(=N\NC(=O)CSc1nc2ccccc2c(=O)n1-c1ccccc1C)c1cccs1 | -11%
29 | O=C1C(=O)N(Cc2ccc(-c3ccsc3)cc2)c2ccc(OC(F)(F)F)cc21 | 32.9% (active)
30 | C/C(=N\NC(=S)Nc1ccc(C)cc1)c1cc2ccccc2o1 | 40.2% (active)
31 | Cn1c2c(c(=O)n(C)c1=O)C1c3ccccc3OCC1C(C)(C)O2 (configuration not stated) | -1.2%
32 | O=C(CCl)NNc1cccc(Cl)n1 | 74.6% (active)
33 | COc1cc(OC)cc(C2=Cc3ccccc3C(CC(=O)c3ccco3)N2c2ccc(-c3cnc(OC)nc3)cc2)c1 (configuration not stated) | 1.48%
34 | O=C(OC12CC3CC(CC(C3)C1)C2)c1ccc(NCc2cc(O)ccc2O)cc1 | 42.8% (active)
35 | CCN(CC(=O)NC1CCS(=O)(=O)C1)S(=O)(=O)c1ccccc1 (configuration not stated) | -6.89%
36 | C#CCCCc1nc2ccccc2c(=O)n1N | 1.47%
37 | CCCCCCCCCCOC(=O)C[N+](C)(C)CC1CCCCC1O (configuration not stated) | 4.96%
38 | NC[C@H](Cc1ccccc1)NCCc1cc(C(F)(F)F)cc(C(F)(F)F)c1 | 23.4% (active)
39 | COc1ccc(C(=O)NNC(=S)NC(=O)c2ccccc2)cc1 | 22.1% (active)
40 | CC(=O)c1nnn(-c2ccc(Cl)cc2C#N)c1C | 1.06%
41 | CC(=O)Oc1ccc2c(c1)C(=O)c1ccccc1C2=O | 1.09%
42 | COc1ccc(NC(=O)C2C3C=CC(C3)C2C(=O)NCc2ccccn2)c(OC)c1 (configuration not stated) | 1.31%

Row | Compound | inhibition
43 | COc1ccccc1OCC(=O)OCn1c(SC)nnc(C)c1=O | -3.63%
44 | S=c1[nH]nc(-c2ccco2)n1/N=C/c1ccccc1 | 13.8%
45 | CCOc1ccc(/C=N/NC(N)=S)cc1 | 12.7%
46 | COc1ccc(C(N)c2csc(NC(=O)Nc3cccc(C(F)(F)F)c3)n2)cc1 (configuration not stated) | 23% (active)
47 | COc1cccc(NC(C)=[N+](C)CCNS(=O)(=O)c2ccc(Cl)cc2)c1 | -1.54%
48 | CCc1cc(-c2n[nH]c(=S)n2CC(C)C)cs1 | 24.9% (active)
49 | Cc1sc2nc(SCC(=O)c3ccc(O)c(O)c3)n(Cc3ccco3)c(=O)c2c1C | -10.3%
50 | COCCn1c(SCC(=O)Nc2cc(OC)ccc2OC)nc2c(c1=O)SC(C)C2 (configuration not stated) | -3.55%
51 | O=C(N/N=C/c1cc(Cl)cc([N+](=O)[O-])c1O)C(O)(c1ccccc1)c1ccccc1 | 35.7% (active)
52 | NS(=O)(=O)c1ccc(CCNC(=O)NC2CCCCC2)cc1 | -1.05%
53 | CC(C)=CCCC1(C)C=Cc2c(ccc3c2[nH]c2cc(O)c(C)cc23)O1 (configuration not stated) | -8.08%
54 | c1ccc(C2=Nc3cccc4cccc(c34)N2)cc1 | 50.5% (active)
55 | CCNC(=S)Nc1ccc(OC(F)(F)F)cc1 | 10.7%
56 | Cc1c(C(=O)N/N=C/c2ccccc2)[nH]c2c([N+](=O)[O-])cccc12 | -5.71%
57 | CC(C)(C)c1cc2cccnc2n1Cc1cccc(F)c1 | 13.1%
58 | COc1cc(/C=N/n2c(C)n[nH]c2=S)ccc1OCc1ccccc1 | 6.69%
59 | Nc1ccc(Nc2ccccc2)cc1 | 17.8%
60 | COC(=O)C(C)n1cnc2c(nnn2-c2ccc(F)cc2)c1=O (configuration not stated) | 1.8%
61 | CCCCn1c(N)c(N(CCOC)C(=O)COc2c(C)cccc2C)c(=O)[nH]c1=O | 10.8%
62 | CCOC12CC(C)(C)CC(C)(CC3=C1C(=O)CC(C)(C)C3)C2 (configuration not stated) | 0.63%
63 | CN(C)S(=O)(=O)c1cccc(NC(=S)N/N=C/C(=O)c2ccccc2)c1 | 33.4% (active)

Row | Compound | inhibition
64 | O=C(NN1C(=O)C2C3C=CC(C3)C2C1=O)c1ccco1 (configuration not stated) | 1.65%
65 | CC(Oc1ccc2ccccc2c1)C(=O)NNC(=S)NC(=O)c1ccco1 (configuration not stated) | 22.6% (active)
66 | Cc1cccc(-n2cnc(C(=O)NNC(=S)Nc3ccccc3)c2)n1 | 46.5% (active)
67 | CC(C)(c1ccccc1)c1ccc(OCCN)cc1 | 0.24%
68 | C/C(=N\Nc1ccc(Cl)nn1)c1ccccc1O | 7.83%
69 | CCc1cccc(CC)c1NC(=S)NCc1ccc2[nH]c(C)cc2c1 | -6.2%
70 | CN(CC(=O)Nc1ccc(N2CCOCC2)cc1)CC(=O)Nc1ccccc1[N+](=O)[O-] | -2.32%
71 | Cc1ccc(C2Nc3ccccc3C(=O)N2CCN2CCNC2=O)cc1 (configuration not stated) | -3.41%
72 | Cc1c(NC(=S)NCc2ccc(F)cc2)cccc1[N+](=O)[O-] | 3.91%
73 | S=C(NNC(=S)NC1CC2CCC1C2)NC1CC2C=CC1C2 (configuration not stated) | 22.1% (active)
74 | O=C(NNC(=S)NC1CC2CCC1C2)c1ccc(Cl)cc1 (configuration not stated) | 22.9% (active)
75 | CCCCOc1ccc(CSC(=N)N)cc1[N+](=O)[O-] | 25.2% (active)
76 | Cc1cc(-c2n[nH]c(=S)n2-c2ccc(C)c(C)c2)no1 | 24.4% (active)
77 | Nc1ccc2c(c1)C(O)c1ccc(Cl)cc1-2 (configuration not stated) | 26.1% (active)
78 | C/C(=N/NC(=O)c1cc(Cl)ccc1O)C12CC3CC(CC(C3)C1)C2 | 15.1%
79 | O=C(NNc1ccccn1)c1ccc(Cl)nc1 | 25.9% (active)
80 | O=C(COc1ccc(S(=O)(=O)NCc2ccccc2)cc1)N1CCOCC1 | -1.27%
81 | Cc1c(Cl)cccc1NC(=S)NCc1ccc2c(c1)OCO2 | 13.1%
82 | Cc1cccc(N2CCN(c3ccc(NC(=O)/C=C\C(=O)O)cc3)CC2)c1 | 7.11%
